# Shown are actives, neighbours in structure and some others; about 2.4% of the full set was active somewhere.
# Pol eta inh-1: DNA polymerase eta (human) inhibition. Q9Y253. recombinant Pol eta, fluorescent DNA replication assay. Potency, µM (highest dose often 114 µM), hits mostly inhibitors. actives 1.2% (n = 390,000)
#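 Fluorescent replication assay: 50 nM final substrate added after a 15 min room-temperature compound preincubation with 10 nM enzyme. Signal taken at 0 min and again at 10 min.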
# POLI inh: blocks human DNA polymerase iota activity | Pol iota fluorescent replication assay, 10 min | Q9UNA4 | Potency, µM (series often up to 115 µM), most hits filed as inhibitors | actives 1% (n = 390,000) | AID 588590
#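 Pol iota at 10 nM preincubated 15 min with compounds at room temperature; reaction started with fluorescent substrate, 50 nM final. Fluorescence read kinetically at 0 and 10 min; buffer-only wells as negative control.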
# Pol beta inh: inhibitors of human DNA polymerase beta; AID 485314; actives 1.3% (n = 340,000); P06746; Pol beta primer extension/strand displacement, fluorescence kinetic; Potency, µM (series often up to 114 µM), hits mostly inhibitors
#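 Homogeneous kinetic assay of primer extension and strand displacement by 10 nM Pol beta, preincubated 15 min at room temperature with compound before 50 nM substrate (final) was added. Read at 0 and 10 min; four-parameter Hill fit.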
# Pol kappa inh-1: DNA polymerase kappa (human) inhibition; Q9UBT6; purified Pol kappa, fluorescent DNA synthesis assay, 10 min; Potency, µM (titrated, usually from 107 µM), most hits filed as inhibitors; actives 0.53% (n = 400,000)
#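 Inhibition of 10 nM Pol kappa is measured by a fluorescent read-out at 0 and 10 min following addition of 50 nM substrate (final), with a 15-min room-temperature compound preincubation.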
# WRN inhibitor: blocks human WRN helicase | Q14191 | WRN helicase unwinding, fluorescent forked duplex, kinetic | Potency, µM (doses to about 114 µM), most hits filed as inhibitors | actives 0.46% (n = 360,000); note: nearly all actives have a fitted effect of over 55% in size
#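 WRN at 20 nM final was preincubated with compound for 15 min at room temperature; reaction started with 100 nM forked duplex oligonucleotide carrying fluorophore and quencher plus 2 mM ATP (final). Unwinding followed kinetically by red fluorescence (ex 525/em 598 nm).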
# FEN1 inhibitor: human FEN1 inhibition; AID 588795; P39748; Recombinant FEN1 flap cleavage, fluorescence, 15 min; Potency, µM (titrated, usually from 114 µM), hits mostly inhibitors; actives 0.35% (n = 390,000); note: nearly all actives have a fitted effect of over 65% in size
# Target sequence (P39748 whole entry, looked up): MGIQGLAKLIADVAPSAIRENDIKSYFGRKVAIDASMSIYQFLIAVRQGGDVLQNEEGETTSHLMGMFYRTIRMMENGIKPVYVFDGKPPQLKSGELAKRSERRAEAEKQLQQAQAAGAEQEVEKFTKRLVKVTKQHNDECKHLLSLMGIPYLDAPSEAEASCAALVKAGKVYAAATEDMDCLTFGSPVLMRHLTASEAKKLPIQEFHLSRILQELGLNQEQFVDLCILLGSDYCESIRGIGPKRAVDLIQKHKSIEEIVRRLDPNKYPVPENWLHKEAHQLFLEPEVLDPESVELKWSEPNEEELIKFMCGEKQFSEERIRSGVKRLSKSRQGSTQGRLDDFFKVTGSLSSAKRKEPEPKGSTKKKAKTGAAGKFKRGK
#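 Reaction started by adding substrate (50 nM final) to 10 nM enzyme after 15 min room-temperature compound preincubation. Reads at 0 and 15 min, with data normalized and fitted to a four-parameter Hill equation.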
# TbPGK inh: validation of Trypanosoma brucei phosphoglycerate kinase inhibitors | shares compounds with Pol kappa inh-1 | TbPGK coupled GAPDH assay, Kinase-Glo luminescence | Potency, µM (series often up to 57.5 µM), most hits filed as inhibitors | actives 79% (n = 500) | AID 686980; note: nearly all actives have a fitted effect of over 65% in size
# Pol iota confirm: Confirm cherry-picked inhibitors of human polymerase iota; shares compounds with Pol kappa inh-1; Pol iota primer extension, TAMRA/BHQ fluorescence; Potency, µM, usual class: inhibitors; actives 77% (n = 1,500); AID 720496
# Pol kappa inh-2: confirmation of human DNA polymerase kappa inhibitors; purified Pol-kappa, fluorescent strand-displacement substrate; Potency, µM, actives largely listed as inhibitors; actives 76% (n = 920); shares compounds with Pol eta inh-1
# Pol eta inh-2: confirmation of human DNA polymerase eta inhibitors | Potency, µM, most hits filed as inhibitors | AID 720502 | actives 64% (n = 2,600) | Pol eta primer extension, TAMRA/BHQ fluorescence, 10 min | shares compounds with Pol eta inh-1
# A number is an active result; – = inactive; ? = inconclusive; · = not tested or not shown; [ ] = remark or other dose. Calls come from the whole dose curve; as a rule, active = well fitted curve in the direction sought with a large enough effect; inconclusive = small, poorly fitted or top-dose-only effect, or another doubt; inactive = no such curve, though single readings can be large; an effect the other way counts as inactive or inconclusive.
SMILES,Pol eta inh-1,POLI inh,Pol beta inh,Pol kappa inh-1,WRN inhibitor,FEN1 inhibitor,Pol iota confirm,Pol eta inh-2,others
O=C(CCCCCn1c(SCc2ccncc2)nc2ccccc2c1=O)NCc1ccco1,79.4µM,14.1µM,39.8µM,?,?,–,47.4,75.7,
Cc1ccc2c(c1)c(=O)c1ccccc1n2CCCC(=O)Nc1ccc(Cl)c(Cl)c1,–,–,–,–,·,–,·,·,
CCOc1ccc(CNC(=O)c2ccccc2NC(=O)c2nsc3ccccc23)cc1,–,–,–,–,·,–,·,·,
O=C1C=C(Nc2cccc3cccnc23)c2ccccc2C1=O,50.1µM,17.8µM,?,?,–,50.1µM,?,?,
Cc1cc(C(=O)NCc2ccc(C(=O)O)o2)c(C)o1,4µM,20µM,28µM,32µM,–,–,27,6.7,TbPGK inh=?
CN1C(=O)CC(c2ccccc2)CC1=O,–,–,·,–,–,–,·,·,
Cc1ccc(C(=O)O)cc1-c1ccc(C=C2C(=O)c3ccccc3C2=O)o1,7.9µM,?,32µM,79µM,–[11.6 µM],?,42,27,
Cc1nc2sc(-c3ccccc3)cc2c(=O)n1N,–,–,–,–,–,–,·,·,TbPGK inh=16µM
CC1=CN2C(=N)/C(=C/c3ccco3)C(=O)N=C2S1,?,–,?,–,?,–,·,·,
CCc1ccc2oc(-c3ccc(C)c(NC(=O)COc4ccc(Cl)cc4)c3)nc2c1,·,–,·,–,·,–,·,·,
O=C(N/N=C/c1cccc(F)c1)c1cc(-c2ccco2)nc2ccccc12,2.2µM,?,–,18µM,56µM,?,8.4,13,TbPGK inh=5.8µM
O=C(Cc1cccs1)Nc1ccc(Cl)cc1,–,?,–,–,–,–,·,·,
O=c1cc(Br)c(O)c(Br)cc1Br,18µM,4.5µM,·,50µM,?,?,?,60,
O=C(O)c1cccc(-n2cccc2/C=C2\NC(=O)N(Cc3ccc(F)cc3)C2=O)c1,20µM,22.4µM,11.2µM,79.4µM,?,?,67,30.1,
CCOC(=O)c1cccc(NC(=O)c2cc3cc4cc(OC)ccc4nc3s2)c1,?,–,?,–,·,?,?,?,Pol kappa inh-2=18.9
O=C(O)c1ccc(N=Nc2c(O)ccc3ncccc23)cc1,2.8µM,4µM,5µM,28µM,?,?,34,15,Pol kappa inh-2=11
CCCSc1nc(C)c(-c2csc(C(C#N)=C3CCCC3)n2)cc1C#N,45µM,?,–,?,?,–,67,34,
COc1ccccc1Nc1cc2ccccc2c(=O)[nH]1,·,·,·,·,·,·,42,27,
Cc1ccc(OCC(=O)OCc2cc(=O)n3nc(-c4cccs4)sc3n2)cc1,–,?,?,–,·,–,·,·,
COc1ccc2c(c1)c(=O)oc1cc(OCC(=O)NC3CCCCC3)ccc12,79.4µM,25.1µM,22.4µM,?,–[11.6 µM],–,?,67.5,Pol kappa inh-2=?
Nc1ccccc1C(=O)C[C@@H](N)C(=O)O,·,·,·,–[19.4 µM],·,·,·,·,
CC(=O)Nc1ccc(C(=O)/C=C/c2ccco2)cc1,25µM,?,25µM,45µM,?,?,?,38,

# From PubChem BioAssay
